Laboratory results reported in the supplement of paper PMC10849652.
Of roughly 8,800 targets only a part is listed; those with a hit were picked by preference. About 0.5% of all pairs of compound and target were hits.

Assays:
Test in all cases: log2 fold change, soluble protein after heating vs DMSO (PISA); higher = thermal stabilisation; K562 lysate, 10 uM; active = over 0.2 and 3.5 SD of the protein, either way, in both replicates (recomputed)
lapatinib = compound: CS(=O)(=O)CCNCc1ccc(-c2ccc3ncnc(Nc4ccc(OCc5cccc(F)c5)c(Cl)c4)c3c2)o1 [lapatinib]
Summary of the method: (§1)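 Log-two fold change in thermal stability relative to solvent controls is reported from duplicates. For each sample, crude K562 extract from dounce-homogenised pellets in PBS pH 7.4 with 1 mM MgCl2, at 1 mg/mL protein, was treated with 10 μM compound for 30 min. Aliquots heated for 3 min across 48°C-58°C were pooled, brought to 0.5% NP-40 at 4°C and cleared at 21,000xg for 90 min. The supernatant was quantified by TMTpro 16plex LC-MS/MS with channel sums equalised.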

pictilisib = compound: CS(=O)(=O)N1CCN(Cc2cc3nc(-c4cccc5[nH]ncc45)nc(N4CCOCC4)c3s2)CC1 [pictilisib]
Summary of the method: as §1

crizotinib = compound: C[C@@H](Oc1cc(-c2cnn(C3CCNCC3)c2)cnc1N)c1c(Cl)ccc(F)c1Cl [crizotinib]
Summary of the method: as §1

[1] = compound: C[C@H](C1=CC=C(C=C1)C(=O)NC2=C3C=CNC3=NC=C2)N
Summary of the method: as §1

duvelisib = compound: C[C@H](Nc1ncnc2nc[nH]c12)c1cc2cccc(Cl)c2c(=O)n1-c1ccccc1 [duvelisib]
Summary of the method: as §1

gandotinib = compound: Cc1cc(Nc2cc(CN3CCOCC3)c3nc(C)c(Cc4ccc(Cl)cc4F)n3n2)n[nH]1 [gandotinib]
Summary of the method: as §1

tozasertib = compound: Cc1cc(Nc2cc(N3CCN(C)CC3)nc(Sc3ccc(NC(=O)C4CC4)cc3)n2)n[nH]1 [tozasertib]
Summary of the method: as §1

doramapimod = compound: Cc1ccc(-n2nc(C(C)(C)C)cc2NC(=O)Nc2ccc(OCCN3CCOCC3)c3ccccc23)cc1 [doramapimod]
Summary of the method: as §1

bafetinib = compound: Cc1ccc(NC(=O)c2ccc(CN3CC[C@H](N(C)C)C3)c(C(F)(F)F)c2)cc1Nc1nccc(-c2cncnc2)n1 [bafetinib]
Summary of the method: as §1

[2] = compound: Cc1cccc(CC(=O)N2CCc3c2ccc(-c2cn(C)c4ncnc(N)c24)c3F)n1
Summary of the method: as §1

nilotinib = compound: Cc1cn(-c2cc(NC(=O)c3ccc(C)c(Nc4nccc(-c5cccnc5)n4)c3)cc(C(F)(F)F)c2)cn1 [nilotinib]
Summary of the method: as §1

[3] = compound: Cc1nc(Nc2n[nH]c3c2CN(C(=O)N[C@H](CN(C)C)c2ccccc2)C3(C)C)c2sccc2n1
Summary of the method: as §1

dasatinib = compound: Cc1nc(Nc2ncc(C(=O)Nc3c(C)cccc3Cl)s2)cc(N2CCN(CCO)CC2)n1 [dasatinib]
Summary of the method: as §1

[4] = compound: Cc1ncc(-c2ccnc(Nc3ccc(S(C)(=O)=O)cc3)n2)n1C(C)C
Summary of the method: as §1

[5] = compound: Cn1cc(-c2ccc3c(c2)CCN3C(=O)Cc2cccc(C(F)(F)F)c2)c2c(N)ncnc21
Summary of the method: as §1

quisinostat = compound: Cn1cc(CNCC2CCN(c3ncc(C(=O)NO)cn3)CC2)c2ccccc21 [quisinostat]
Summary of the method: as §1

tipifarnib = compound: Cn1cncc1[C@@](N)(c1ccc(Cl)cc1)c1ccc2c(c1)c(-c1cccc(Cl)c1)cc(=O)n2C [tipifarnib]
Summary of the method: as §1

[6] = compound: NC(=O)Nc1cc(-c2cccc(F)c2)sc1C(=O)N[C@H]1CCCNC1
Summary of the method: as §1

[7] = compound: NC(=O)c1cnc(N[C@@H]2CCCC[C@@H]2N)nc1Nc1cccc(-n2nccn2)c1
Summary of the method: as §1

[8] = compound: NC1(c2ccc(-c3nc4ccn5c(=O)[nH]nc5c4cc3-c3ccccc3)cc2)CCC1
Summary of the method: as §1

Measured: log2 fold change

DLG3 isoform 2 (UniProt Q92796)
inactive: lapatinib 0.008 | pictilisib 0.073 | crizotinib -0.01 | [1] -0.047 | duvelisib 0.125 | gandotinib 0 | tozasertib 0.097 | doramapimod 0.043 | bafetinib 0.055 | [2] 0.065 | nilotinib -0.036 | [3] 0.027 | dasatinib -0.062 | [4] 0.146 | [5] -0.004 | quisinostat -0.007 | tipifarnib 0.085 | [6] -0.03 | [7] -0.031 | [8] -0.049

CSNK1D (UniProt P48730)
Chain of UniProt P48730 (P48730 whole entry, looked up): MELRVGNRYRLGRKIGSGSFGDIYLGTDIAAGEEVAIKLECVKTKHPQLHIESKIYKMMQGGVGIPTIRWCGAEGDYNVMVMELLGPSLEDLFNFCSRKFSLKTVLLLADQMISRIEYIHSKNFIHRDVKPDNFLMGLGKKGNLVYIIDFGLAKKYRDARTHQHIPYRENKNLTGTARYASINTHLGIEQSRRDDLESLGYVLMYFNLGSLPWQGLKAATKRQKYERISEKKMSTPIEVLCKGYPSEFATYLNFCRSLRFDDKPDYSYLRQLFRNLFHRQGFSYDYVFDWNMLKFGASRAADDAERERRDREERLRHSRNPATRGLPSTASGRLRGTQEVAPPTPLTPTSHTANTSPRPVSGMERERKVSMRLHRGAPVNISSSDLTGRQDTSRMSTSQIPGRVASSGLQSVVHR
active: [4] -0.551
inactive: lapatinib -0.098 | pictilisib 0.066 | crizotinib 0.052 | [1] -0.153 | duvelisib 0.007 | gandotinib 0.059 | tozasertib 0.008 | doramapimod -0.011 | bafetinib -0.01 | [2] -0.177 | nilotinib 0.199 | [3] -0.384 | dasatinib 0.028 | [5] -0.059 | quisinostat -0.049 | tipifarnib -0.139 | [6] 0.021 | [7] 0.072

CIP2A (UniProt Q8TCG1)
inactive: lapatinib -0.02 | pictilisib -0.045 | crizotinib -0.101 | [1] -0.049 | duvelisib 0.012 | gandotinib -0.218 | tozasertib 0 | doramapimod 0.005 | bafetinib -0.047 | [2] 0.103 | nilotinib -0.006 | [3] 0.02 | dasatinib -0.107 | [4] 0.024 | [5] 0.054 | quisinostat -0.123 | tipifarnib 0.01 | [6] 0.019 | [7] 0.032 | [8] -0.014

DIAPH3 (UniProt Q9NSV4)
inactive: lapatinib 0.068 | pictilisib 0.005 | crizotinib 0.003 | [1] 0.039 | duvelisib -0.043 | gandotinib -0.102 | tozasertib -0.017 | doramapimod 0.036 | bafetinib -0.075 | [2] 0.135 | nilotinib -0.019 | [3] 0.019 | dasatinib -0.167 | [4] -0.021 | [5] 0.029 | quisinostat -0.093 | tipifarnib -0.041 | [6] 0.057 | [7] 0.077 | [8] 0.019

CTPS2 (UniProt Q9NRF8)
inactive: lapatinib -0.025 | pictilisib -0.018 | crizotinib -0.004 | [1] -0.032 | duvelisib 0.016 | gandotinib -0.002 | tozasertib 0.009 | doramapimod 0.021 | bafetinib 0.077 | [2] 0.003 | nilotinib -0.005 | [3] 0.006 | dasatinib -0.035 | [4] -0.002 | [5] 0.01 | quisinostat 0.029 | tipifarnib 0.003 | [6] 0.001 | [7] -0.003 | [8] 0.012

CKAP2 (UniProt Q8WWK9)
Chain of UniProt Q8WWK9 (Q8WWK9 whole entry, looked up): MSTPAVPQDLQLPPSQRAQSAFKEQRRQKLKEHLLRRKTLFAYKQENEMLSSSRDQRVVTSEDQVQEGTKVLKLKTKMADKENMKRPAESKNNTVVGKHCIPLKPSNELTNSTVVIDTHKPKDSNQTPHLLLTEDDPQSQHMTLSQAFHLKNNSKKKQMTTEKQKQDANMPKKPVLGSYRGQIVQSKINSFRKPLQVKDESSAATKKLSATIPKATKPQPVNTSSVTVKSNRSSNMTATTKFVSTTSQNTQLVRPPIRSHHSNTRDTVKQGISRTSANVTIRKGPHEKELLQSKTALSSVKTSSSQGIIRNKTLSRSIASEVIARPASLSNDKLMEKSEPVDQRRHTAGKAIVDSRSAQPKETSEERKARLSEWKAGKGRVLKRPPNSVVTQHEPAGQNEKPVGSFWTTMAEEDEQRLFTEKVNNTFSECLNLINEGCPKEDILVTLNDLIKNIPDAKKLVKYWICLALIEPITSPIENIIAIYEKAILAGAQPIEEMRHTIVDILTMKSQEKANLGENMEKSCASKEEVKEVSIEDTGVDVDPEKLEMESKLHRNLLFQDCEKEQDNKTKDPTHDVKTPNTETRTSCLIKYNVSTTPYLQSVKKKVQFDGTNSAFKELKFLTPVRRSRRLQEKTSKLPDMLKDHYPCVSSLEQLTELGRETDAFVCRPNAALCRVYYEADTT
inactive: lapatinib -0.004 | pictilisib -0.02 | crizotinib -0.027 | [1] 0.064 | duvelisib 0.016 | gandotinib 0.016 | tozasertib 0.034 | doramapimod -0.001 | bafetinib 0.019 | [2] -0.009 | nilotinib 0.075 | [3] 0.07 | dasatinib 0.004 | [4] 0.036 | [5] -0.014 | quisinostat -0.098 | tipifarnib -0.053 | [6] -0.015 | [7] -0.049 | [8] -0.023

CNOT4 isoform 6 (UniProt O95628)
Chain of UniProt O95628 (O95628 whole entry, looked up): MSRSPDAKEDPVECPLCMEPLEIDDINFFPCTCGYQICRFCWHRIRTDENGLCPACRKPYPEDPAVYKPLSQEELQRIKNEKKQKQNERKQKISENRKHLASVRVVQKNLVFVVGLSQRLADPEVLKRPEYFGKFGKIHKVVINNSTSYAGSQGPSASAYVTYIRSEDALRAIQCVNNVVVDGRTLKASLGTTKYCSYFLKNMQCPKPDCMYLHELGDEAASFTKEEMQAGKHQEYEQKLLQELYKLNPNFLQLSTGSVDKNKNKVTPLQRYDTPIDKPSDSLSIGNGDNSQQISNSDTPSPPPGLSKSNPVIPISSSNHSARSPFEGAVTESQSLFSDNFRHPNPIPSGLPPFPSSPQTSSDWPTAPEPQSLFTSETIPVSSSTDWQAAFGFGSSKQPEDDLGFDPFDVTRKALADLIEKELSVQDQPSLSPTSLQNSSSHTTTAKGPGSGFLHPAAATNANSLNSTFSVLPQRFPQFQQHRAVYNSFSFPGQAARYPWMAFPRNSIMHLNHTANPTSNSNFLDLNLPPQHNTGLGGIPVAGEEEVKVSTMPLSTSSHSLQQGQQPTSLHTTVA
inactive: lapatinib 0.039 | pictilisib -0.06 | crizotinib 0.146 | [1] -0.093 | duvelisib -0.011 | gandotinib 0.075 | tozasertib -0.027 | bafetinib -0.054 | [2] 0.028 | nilotinib -0.004 | [3] 0.053 | dasatinib 0.034 | [4] 0.057 | [5] 0.013 | quisinostat 0.107 | tipifarnib -0.018 | [6] 0.041 | [7] -0.022 | [8] 0.008
active: doramapimod -0.234

CUL1 (UniProt Q13616)
inactive: lapatinib -0.007 | pictilisib 0.004 | crizotinib 0.014 | [1] -0.007 | duvelisib 0.015 | gandotinib 0.03 | tozasertib -0.001 | doramapimod 0.01 | bafetinib 0.03 | [2] -0.002 | nilotinib 0.025 | [3] 0.022 | dasatinib 0.034 | [4] 0.028 | [5] 0.027 | quisinostat 0.017 | tipifarnib 0.001 | [6] -0.021 | [7] -0.011 | [8] -0.004

CSDE1 isoform 4 (UniProt O75534)
Chain of UniProt O75534 (O75534 whole entry, looked up): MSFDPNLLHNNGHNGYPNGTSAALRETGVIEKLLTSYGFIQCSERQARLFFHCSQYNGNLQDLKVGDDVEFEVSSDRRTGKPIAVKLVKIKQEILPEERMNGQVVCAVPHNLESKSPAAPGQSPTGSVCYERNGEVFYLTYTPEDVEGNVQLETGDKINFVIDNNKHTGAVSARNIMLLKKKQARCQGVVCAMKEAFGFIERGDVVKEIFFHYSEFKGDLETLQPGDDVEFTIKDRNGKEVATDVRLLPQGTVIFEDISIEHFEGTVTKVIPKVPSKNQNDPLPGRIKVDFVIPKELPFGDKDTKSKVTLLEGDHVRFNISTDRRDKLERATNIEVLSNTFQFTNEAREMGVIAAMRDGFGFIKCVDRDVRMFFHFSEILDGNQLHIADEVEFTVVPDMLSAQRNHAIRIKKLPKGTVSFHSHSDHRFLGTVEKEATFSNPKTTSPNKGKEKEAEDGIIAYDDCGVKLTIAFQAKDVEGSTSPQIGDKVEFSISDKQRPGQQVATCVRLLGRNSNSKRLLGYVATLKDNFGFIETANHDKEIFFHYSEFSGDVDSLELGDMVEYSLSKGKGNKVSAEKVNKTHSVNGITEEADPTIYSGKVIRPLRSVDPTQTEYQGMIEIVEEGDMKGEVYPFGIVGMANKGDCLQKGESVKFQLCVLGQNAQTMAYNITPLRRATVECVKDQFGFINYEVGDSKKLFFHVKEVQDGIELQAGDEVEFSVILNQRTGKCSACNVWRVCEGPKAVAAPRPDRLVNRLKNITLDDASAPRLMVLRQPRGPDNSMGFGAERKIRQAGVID
inactive: lapatinib 0.001 | pictilisib -0.004 | crizotinib -0.006 | [1] 0.041 | duvelisib -0.015 | gandotinib -0.095 | tozasertib 0.003 | doramapimod 0.005 | bafetinib -0.021 | [2] -0.017 | nilotinib 0.01 | [3] -0.018 | dasatinib -0.012 | [4] 0.001 | [5] 0.048 | quisinostat 0.014 | tipifarnib 0.012 | [6] 0.041 | [7] -0.009 | [8] -0.016

CSNK2B (UniProt P67870)
Chain of UniProt P67870 (P67870 whole entry, looked up): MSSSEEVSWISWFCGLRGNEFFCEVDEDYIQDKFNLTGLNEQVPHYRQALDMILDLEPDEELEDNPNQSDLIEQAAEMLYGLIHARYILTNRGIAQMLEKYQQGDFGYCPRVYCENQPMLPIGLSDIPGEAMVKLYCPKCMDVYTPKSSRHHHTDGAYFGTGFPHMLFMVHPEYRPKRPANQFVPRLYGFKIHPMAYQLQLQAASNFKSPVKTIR
inactive: lapatinib -0.052 | pictilisib 0.023 | crizotinib -0.073 | [1] 0.027 | duvelisib -0.053 | gandotinib 0.016 | tozasertib 0.004 | doramapimod 0.022 | bafetinib 0.064 | [2] -0.05 | nilotinib 0.086 | [3] -0.029 | dasatinib -0.014 | [4] 0.034 | [5] -0.006 | quisinostat -0.005 | tipifarnib -0.058 | [6] 0.028 | [7] 0.042 | [8] -0.049

CTNND1 isoform 3 (UniProt O60716)
Chain of UniProt O60716 (O60716 whole entry, looked up): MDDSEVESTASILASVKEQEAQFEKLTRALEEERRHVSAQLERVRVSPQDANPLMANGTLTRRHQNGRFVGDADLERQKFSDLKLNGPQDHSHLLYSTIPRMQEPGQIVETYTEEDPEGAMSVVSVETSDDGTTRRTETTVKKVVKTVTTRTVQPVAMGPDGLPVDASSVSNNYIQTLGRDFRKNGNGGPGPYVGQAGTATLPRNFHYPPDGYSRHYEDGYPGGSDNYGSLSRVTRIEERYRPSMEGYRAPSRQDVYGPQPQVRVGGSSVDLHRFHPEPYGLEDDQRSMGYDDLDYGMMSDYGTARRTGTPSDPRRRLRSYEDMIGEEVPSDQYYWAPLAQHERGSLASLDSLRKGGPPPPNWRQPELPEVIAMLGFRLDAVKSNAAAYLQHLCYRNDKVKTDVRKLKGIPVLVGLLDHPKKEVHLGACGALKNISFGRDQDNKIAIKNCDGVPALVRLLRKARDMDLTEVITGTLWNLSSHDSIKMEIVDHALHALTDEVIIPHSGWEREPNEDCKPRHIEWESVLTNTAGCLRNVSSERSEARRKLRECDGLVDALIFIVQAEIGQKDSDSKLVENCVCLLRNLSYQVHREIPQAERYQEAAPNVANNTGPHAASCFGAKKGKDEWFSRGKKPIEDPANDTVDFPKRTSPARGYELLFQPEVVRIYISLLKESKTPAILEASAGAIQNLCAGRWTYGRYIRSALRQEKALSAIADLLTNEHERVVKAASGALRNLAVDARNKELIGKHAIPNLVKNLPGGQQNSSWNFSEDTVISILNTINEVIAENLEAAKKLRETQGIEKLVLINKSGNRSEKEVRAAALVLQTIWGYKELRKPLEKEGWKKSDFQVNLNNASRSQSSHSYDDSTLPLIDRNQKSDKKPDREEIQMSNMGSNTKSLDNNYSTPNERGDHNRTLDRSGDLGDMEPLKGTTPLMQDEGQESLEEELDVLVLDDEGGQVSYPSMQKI
inactive: lapatinib -0.019 | pictilisib -0.047 | crizotinib -0.039 | [1] -0.006 | duvelisib 0.008 | gandotinib -0.001 | tozasertib 0.002 | doramapimod 0.007 | bafetinib -0.025 | [2] 0.04 | nilotinib -0.027 | [3] -0.02 | dasatinib 0.006 | [4] -0.017 | [5] 0.009 | quisinostat -0.065 | tipifarnib -0.06 | [6] 0.027 | [7] 0.065 | [8] -0.065

DDX54 isoform 2 (UniProt Q8TDD1)
inactive: lapatinib -0.03 | pictilisib 0.075 | crizotinib -0.057 | [1] -0.025 | duvelisib 0.025 | gandotinib 0.01 | tozasertib 0.035 | doramapimod 0.019 | bafetinib 0.11 | [2] 0.101 | nilotinib 0.047 | [3] -0.035 | dasatinib 0.002 | [4] 0.019 | [5] 0.089 | quisinostat 0.042 | tipifarnib -0.023 | [6] 0.021 | [7] 0.001 | [8] 0.011

CKS1B (UniProt P61024)
Chain of UniProt P61024 (P61024 whole entry, looked up): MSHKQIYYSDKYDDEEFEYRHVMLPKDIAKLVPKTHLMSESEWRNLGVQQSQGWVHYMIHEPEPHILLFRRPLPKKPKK
inactive: lapatinib 0.039 | pictilisib 0.002 | crizotinib 0.094 | duvelisib -0.045 | gandotinib -0.183 | tozasertib 0.047 | doramapimod 0.023 | bafetinib 0.068 | nilotinib -0.03 | [3] 0.04 | dasatinib 0.065 | [4] -0.066 | [5] 0.011 | quisinostat 0.069 | tipifarnib 0.106 | [6] -0.051 | [7] 0 | [8] 0.11
active: [1] 0.302 | [2] -0.324

DCP1A (UniProt Q9NPI6)
Chain of UniProt Q9NPI6 (Q9NPI6 whole entry, looked up): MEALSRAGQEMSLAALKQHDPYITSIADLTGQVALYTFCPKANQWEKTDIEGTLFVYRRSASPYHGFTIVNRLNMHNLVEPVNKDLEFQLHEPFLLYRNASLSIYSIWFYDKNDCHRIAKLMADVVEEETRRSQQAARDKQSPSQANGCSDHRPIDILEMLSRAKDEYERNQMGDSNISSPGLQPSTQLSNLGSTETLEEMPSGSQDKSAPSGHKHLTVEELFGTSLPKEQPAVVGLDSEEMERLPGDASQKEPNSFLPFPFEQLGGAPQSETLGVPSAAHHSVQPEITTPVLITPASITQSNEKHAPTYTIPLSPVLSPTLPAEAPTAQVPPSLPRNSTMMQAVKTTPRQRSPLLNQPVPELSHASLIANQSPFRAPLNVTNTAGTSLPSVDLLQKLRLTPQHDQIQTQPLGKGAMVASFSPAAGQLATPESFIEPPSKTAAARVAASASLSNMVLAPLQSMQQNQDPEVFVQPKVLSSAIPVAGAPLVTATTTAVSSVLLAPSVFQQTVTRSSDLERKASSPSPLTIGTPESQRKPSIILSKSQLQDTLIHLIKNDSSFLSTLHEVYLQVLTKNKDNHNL
inactive: lapatinib -0.015 | pictilisib -0.015 | crizotinib -0.042 | [1] -0.008 | duvelisib 0.023 | gandotinib 0.003 | tozasertib -0.03 | doramapimod -0.031 | bafetinib 0.043 | [2] 0.089 | nilotinib 0.022 | [3] 0.117 | dasatinib -0.052 | [4] -0.023 | [5] -0.001 | quisinostat -0.042 | tipifarnib 0.039 | [6] 0.008 | [7] -0.041 | [8] -0.03

CSNK1G3 (UniProt Q9Y6M4)
Chain of UniProt Q9Y6M4 (Q9Y6M4 whole entry, looked up): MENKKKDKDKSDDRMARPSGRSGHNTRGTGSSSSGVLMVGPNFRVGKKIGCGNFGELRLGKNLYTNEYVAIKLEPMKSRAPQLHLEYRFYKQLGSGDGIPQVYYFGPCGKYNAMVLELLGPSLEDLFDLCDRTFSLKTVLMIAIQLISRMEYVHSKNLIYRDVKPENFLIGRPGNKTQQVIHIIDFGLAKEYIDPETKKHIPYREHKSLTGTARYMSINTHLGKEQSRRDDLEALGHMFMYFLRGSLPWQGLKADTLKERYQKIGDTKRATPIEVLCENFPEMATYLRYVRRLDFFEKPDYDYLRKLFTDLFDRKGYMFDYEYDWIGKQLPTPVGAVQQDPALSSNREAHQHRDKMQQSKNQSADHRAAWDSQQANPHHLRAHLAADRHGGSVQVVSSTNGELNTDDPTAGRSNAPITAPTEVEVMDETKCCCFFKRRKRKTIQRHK
inactive: lapatinib -0.155 | pictilisib 0.118 | crizotinib 0.026 | [1] 0.214 | duvelisib -0.042 | gandotinib -0.032 | tozasertib -0.048 | doramapimod -0.003 | bafetinib -0.09 | [2] -0.021 | nilotinib -0.029 | dasatinib 0.002 | [5] 0.014 | quisinostat -0.067 | tipifarnib 0.001 | [7] 0 | [8] 0.086
active: [3] 0.428 | [4] 0.388 | [6] 0.397

CHML (UniProt P26374)
inactive: lapatinib -0.006 | pictilisib -0.003 | crizotinib 0.022 | [1] -0.012 | duvelisib 0.006 | gandotinib 0.013 | tozasertib -0.004 | doramapimod -0.025 | bafetinib 0.094 | [2] 0.004 | nilotinib -0.001 | [3] 0.013 | dasatinib 0.035 | [4] -0.011 | [5] -0.001 | quisinostat 0 | tipifarnib -0.031 | [6] -0.015 | [7] -0.008 | [8] 0.002
